Assay outcomes deposited in PubChem by National Center for Advancing Translational Sciences (NCATS).
The list is not random: actives were taken first. Their share in the collection is about 4.7%.
DRD3 antagonist = blocks the human D3 dopamine receptor; P35462; D3R cells, DiscoveRx beta-arrestin luminescence, antagonist mode; hits give low values; AID 652054; 360,000 compounds, 2.5% hits; max response, negative = inhibition, %; in the data active = max response below about -50%; inconclusive = no clear call, values can overlap the other calls; also: % is scaled to controls: 0 for no effect and ±100 for the full control effect
Target sequence (P35462 whole entry, looked up): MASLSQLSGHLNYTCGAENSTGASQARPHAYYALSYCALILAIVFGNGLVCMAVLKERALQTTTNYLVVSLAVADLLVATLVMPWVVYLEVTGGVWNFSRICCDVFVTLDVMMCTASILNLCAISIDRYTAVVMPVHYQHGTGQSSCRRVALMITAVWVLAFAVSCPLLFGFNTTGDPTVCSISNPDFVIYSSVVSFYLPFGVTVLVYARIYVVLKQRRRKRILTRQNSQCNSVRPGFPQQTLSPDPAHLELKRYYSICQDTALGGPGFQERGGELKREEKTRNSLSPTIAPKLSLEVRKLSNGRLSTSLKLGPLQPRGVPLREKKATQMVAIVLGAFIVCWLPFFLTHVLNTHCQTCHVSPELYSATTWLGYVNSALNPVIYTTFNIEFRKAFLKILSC
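Cells expressing the human receptor were seeded at 1500 cells/well, incubated overnight at 37 degrees C in 5% CO2, then exposed to library compounds with dopamine controls for 90 minutes at 37 degrees C before luminescent detection.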
HepG2 tox = counter-screen for TGF-b inhibitors: cytotoxicity in HepG2 cells; AID 588856; 410,000 compounds, 0.76% hits; Potency, µM (series often up to 46.1 µM), inactives show top-dose activity change, negative = cytotoxicity, most hits filed as cytotoxic; HepG2 CAGA-GFP viability, ATP luminescence, 18 h; also: potency is read from the fitted curve at half-maximal effect
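HepG2 CAGA-GFP cells (1000/well, DMEM with 1% FBS) received compound, then TGF-beta at 500 pg/mL final, and were incubated 18 hours at 37 degrees C. Viability was read by CellTiter-Glo luminescence. Media-only wells were set as complete cell-killing and DMSO as no toxicity.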
ATXN2 expr inh = ATXN2 expression inhibition; HEK-293 ATXN2-luciferase reporter, luminescence, 24 h; Potency, µM (highest dose often 57 µM), without a hit: top-dose activity change, negative = inhibition, actives largely listed as inhibitors; 360,000 compounds, 0.72% hits; also: potency is read from the fitted curve at half-maximal effect; % is scaled to controls: 0 for no effect and ±100 for the full control effect; nearly all actives have a fitted effect of over 55% in size
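ATXN2-luciferase reporter cells (luciferase flanked by upstream and downstream ATXN2 gene portions) were treated 24 h at 37 °C with compounds at up to 57 uM. SteadyGlo luminescence gave expression; GF-AFC fluorescence gave viability.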
ATXN viability = cell viability loss in ATXN counter-screen | S2 cells (HEK-293 line with an ATXN2-luciferase reporter) viability, CellTiter-Fluor protease fluorescence, 24 h | Potency, µM (doses to about 56.7 µM), hits mostly cytotoxic | 400,000 compounds, 0.49% hits; also: potency is read from the fitted curve at half-maximal effect; nearly all actives have a fitted effect of over 40% in size
TGFb inhibitor = inhibitors of TGF-b signaling | Potency, µM (top dose mostly 46.1 µM), for inactives: at the top dose activity, negative = inhibition, most hits filed as inhibitors | HepG2 CAGA-GFP TGF-b/SMAD3 reporter, GFP fluorescence, 18 h; TGF-beta stimulated, 500 pg/mL final | AID 588855 | 410,000 compounds, 1.2% hits; also: potency is read from the fitted curve at half-maximal effect; % is scaled to controls: 0 for no effect and ±100 for the full control effect; nearly all actives have a fitted effect of over 65% in size
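HEPG2 CAGA-GFP cells (1000/well, DMEM with 1% FBS) were pre-incubated 2 h at 37 degrees C, given compound by pin tool, then stimulated with TGF-beta at 500 pg/mL final for 18 h before per-cell GFP fluorescence imaging.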
DRD3 agonist = agonists of human D3 dopamine receptor; 410,000 compounds, 0.58% hits; max activation, %; AID 652048; D3R DiscoveRx beta-arrestin cells, luminescence, 90 min; P35462; in the data active = max activation above about 30%; also: 0% is about no effect
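Agonist-mode cell screen: cells plated at 1500/well and incubated overnight at 37 °C, then exposed to library compounds for 90 min at 37 °C. Detection reagent was added for 30–60 min at room temperature, and luminescence was read.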
An asterisk follows results filed as active; i = inactive; ? = inconclusive; / = no result shown. Unless noted, calls follow the shape of the dose curve; as a rule, active = well fitted curve in the direction sought with a large enough effect; inconclusive = small, poorly fitted or top-dose-only effect, or another doubt; inactive = no such curve, though single readings can be large; an effect the other way counts as inactive or inconclusive.

SMILES | DRD3 antagonist | HepG2 tox | ATXN2 expr inh | ATXN viability | TGFb inhibitor | DRD3 agonist
C(=N\Nc1nc2ccccc2[nH]1)/c1c[nH]c2ccccc12 | 30 | 2% | 47% | i | ? | 47*
Cc1ccc2oc(-c3ccc(NC(=O)COc4ccccc4)cc3O)nc2c1 | / | -30% | / | / | -7% | /
Cc1cccc(NC(=O)CCC(=O)N/N=C/c2cc([N+](=O)[O-])ccc2O)c1 | ? | -6% | ? | i | -19% | -11
CC1CCCN(CCCOc2ccc(Cl)cc2Br)C1 (stereo unspecified) | -68* | -48% | 19% | i | ? | -9
CC(C)(C)n1ncc2c(=O)n(Cc3cccc(-c4ccccc4)c3)cnc21 | / | -28% | / | / | ? | /
CCN1CCCC1CNC(=O)c1[nH]c2ccc(OC)cc2c1C (stereo unspecified) | -61* | -14% | 2% | i | 14% | -15
Cc1ccc(NC(=O)CN2CCCCCC2)cc1Br | -85* | -8% | 0% | ? | -8% | -22
Cc1ccc(N2CC(C(=O)OCC(=O)c3ccc(F)cc3)CC2=O)cc1 (stereo unspecified) | 10 | 0% | 19% | i | 2% | 7
COc1ccc(CCC(C)NC2CCCCCCC2)cc1 (stereo unspecified) | -67* | -10% | 2% | i | 38% | -11
O=C(/C=C/c1c(Cl)cccc1Cl)n1cccn1 | -74* | -24% | -8% | i | ? | -8
Cc1ccc(S[C@@H](CCN2CC[C@H](C(C)(C)C)CCC2=O)c2ccccc2)cc1 | ? | 13µM* | 0% | ? | ? | -29
COc1ccc(-c2ccc3oc(-c4ccc(OC)cc4)c(-c4ccc(OC)cc4)c3c2)cc1 | 15 | 11% | -10% | i | 4% | 72*
COC(=O)C1CCN(Cc2ccc3c(c2)CN(C(=O)C2CCCN(c4ccccn4)C2)CCO3)CC1 (stereo unspecified) | / | / | / | i | / | /
C[C@H](CO)N1C[C@H](C)[C@@H](CN(C)C(=O)Nc2ccccc2)Oc2c(NC(=O)Nc3ccc(C(F)(F)F)cc3)cccc2C1=O | 0 | -97% | ? | / | 16µM* | -11
COC(=O)C1=C(C)N(Cc2ccccc2)C(=NCCc2cccnc2)N[C@H]1c1ccc(Br)cc1 | 1 | 16µM* | 32µM* | ? | ? | -24
Cn1c(=O)c2c(nc(NCc3ccco3)n2C)n(C)c1=O | 4 | 8% | 4% | i | 0% | 5
Nc1cc(=O)[nH]c(SCc2ccc(Cl)cc2Cl)n1 | 20 | -30% | / | i | -23% | 30*
Nc1nc(NCc2ccc(Cl)cc2Cl)c2[nH]cnc2n1 | / | -29% | / | / | 30% | /
CCc1nc(CN2CCCC(C(=O)c3ccc4c5c(cccc35)CC4)C2)c(C)[nH]1 (stereo unspecified) | -51* | -43% | -33% | i | ? | -20
COc1ccc(C(=O)C2CCCN(Cc3cn(C)nc3-c3ccccc3)C2)cc1F (stereo unspecified) | -18 | -36% | / | i | ? | -1
CN(C)S(=O)(=O)c1ccc(NC(=O)CSc2nnnn2C)cc1 | 3 | -2% | -7% | i | 5% | 3
CC(Oc1ccccc1)C(=O)Nc1nc2ccc(S(N)(=O)=O)cc2s1 (stereo unspecified) | / | -10% | 6% | i | 0% | 3
CCCCOc1ccc(C(=O)NCCN2CCC(n3c(=O)[nH]c4ccccc43)CC2)cc1 | -60* | / | 7% | i | / | -11
CCn1c2c(c(=O)n3ncc(C(=O)Nc4cccc(Cl)c4C)c13)CN(Cc1ccc(OC)cc1)CC2 | / | -24% | -3% | i | -6% | -20
Oc1cccc(C(Nc2nccs2)c2ccc3cccnc3c2O)c1 (stereo unspecified) | 14 | -26% | ? | i | 14µM* | 11
SMILES | DRD3 antagonist | HepG2 tox | ATXN2 expr inh | ATXN viability | TGFb inhibitor | DRD3 agonist
CCN(CC)CCCNC(=O)c1cc2c(-c3cccc(OC)c3)nn(C)c2s1 | -82* | -40% | / | i | 20% | -7
Cc1c(C(=O)NCCCc2ccncc2)cnn1-c1nccc(-c2ccccc2F)n1 | / | / | / | i | / | /
Cc1ccc(CNCc2c(C(=O)O)c(C)n(Cc3ccc(C)cc3)c2C)cc1 | / | -25% | -1% | ? | 0% | 6
CC[C@@H]1O[C@]2(C=C[C@@H]1C)C[C@H]1C[C@H](CC=C(C)[C@@H](O[C@@H]3C[C@H](OC)[C@H](O[C@@H]4C[C@H](OC)[C@H](O)[C@H](C)O4)[C@H](C)O3)[C@@H](C)C=CC=C3CO[C@@H]4[C@@H](O)C(C)=C[C@@H](C(=O)O1)[C@]34O)O2 | / | / | / | 16µM* | / | /
COc1ccc(NC(=O)CSc2nc3c(c(=O)[nH]2)CCC3)cc1 | / | -3% | -5% | i | 6% | 2
Cc1cc2oc(=O)cc(CN3CCC(C)CC3)c2cc1Cl | -52* | -3% | 6% | ? | -8% | -4
COc1ccccc1N1CCN(C(=O)CCc2c(C)nn(-c3ccc(N4CCCC4)nn3)c2C)CC1 | / | 0% | / | / | -4% | 1
CC(C)(C)c1ccc(S(=O)(=O)N2CCN(Cc3noc(CCC(=O)N4CCCCC4)n3)CC2)cc1 | / | -24% | / | / | ? | 5
C[C@@H](O)[C@H]1C(=O)N2C(C(=O)OCOC(=O)C(C)(C)C)=C(SC3CN(C4=NCCS4)C3)[C@H](C)[C@H]12 | / | / | -4% | / | / | /
CC(CN1CCCCC1)OC(=O)/C=C/c1ccccc1 (stereo unspecified) | -61* | -2% | 1% | i | -6% | -28
CCN1CCCC1CNC(=O)c1cc([N+](=O)[O-])c(N(C)C)cc1OC (stereo unspecified) | -103* | 5% | 20% | i | 3% | -28
c1ccc(COc2ccc(OCCCCN3CCCCC3)cc2)cc1 | -72* | -29% | 4% | ? | -1% | -17
Cc1nc(N2CCCC2)c2c(C(=O)Nc3ccc(Br)cc3F)c(C)oc2n1 | / | -22% | / | / | -11% | 2
COc1ccc(-c2cc(C(=O)Nc3sc4c(c3C#N)CCCC4)c3ccccc3n2)cc1 | ? | -18% | 3% | i | -18% | -31
Cc1cc(C)c2c(=O)n(-c3ccccc3)[nH]c2n1 | 13 | -5% | 21% | i | 0% | 3
O=C(NCCN1CCN(c2ccccc2)CC1)c1cccc(Br)c1 | -16 | -25% | -10% | i | 2% | -8
S=C1NC2=C(CCC/C2=C\c2ccc(Cl)cc2)C(c2ccc(Cl)cc2)N1 (stereo unspecified) | ? | 9% | 14% | i | 18µM* | -19
CCCCCCCCCC[n+]1ccc(/C=C/c2c[nH]c3ccccc23)c2ccccc21 | / | 13µM* | / | / | 7.1µM* | /
